Assay results taken from PubChem BioAssay (NCATS).
Where “and” joins values, the source holds several entries; their conditions need not be identical. Identical values can stand only once. Records with an inconclusive call do not appear. Calls of active or inactive are those of the source. Calls follow the shape of the dose curve; as a rule, active = well fitted curve in the direction sought with a large enough effect; inconclusive = small, poorly fitted or top-dose-only effect, or another doubt; inactive = no such curve, though single readings can be large; an effect the other way counts as inactive or inconclusive. Non-standard residues stand in square brackets, D forms with d. Residues, ends and D or L forms follow the SMILES beside them. *: point of attachment. Sta = CC(C)C[C@H](N)[C@@H](O)CC(=O)O; Isovaleryl = CC(C)CC(=O)*

What was measured:
[1] = qHTS of pediatric cancer cell lines to identify multiple opportunities for drug repurposing: Primary screen for NB-EBc1 cells (AID 1347095); also: potency is read from the fitted curve at half-maximal effect
How it was run: (§1)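 CRCs from 8- or 11-point titrations (lowest final 0.59 nM NPC, 0.78 nM MIPE). Cell viability: CellTiter-Glo after 48 h incubation, 15 min room-temperature development, luminescence imaging.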

[2] = qHTS of pediatric cancer cell lines to identify multiple opportunities for drug repurposing: Primary screen for U-2 OS cells (AID 1347096); also: nearly all actives have a fitted effect of over 50% in size
How it was run: (§2)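 Cells (500-1,000/well) rested 5 h, then received compounds for 48 h; metabolically active cells were measured by CellTiter-Glo luminescence. Final concentrations spanned up to 46 µM (MIPE, 11-point) or 0.59 nM-46 µM (NPC, 8-point) in primary screens, 11-point in follow-ups.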

[3] = qHTS of pediatric cancer cell lines to identify multiple opportunities for drug repurposing: Primary screen for BT-12 cells (AID 1347101); also: nearly all actives have a fitted effect of over 25% in size; also: potency is read from the fitted curve at half-maximal effect
How it was run: as §2

[4] = qHTS of pediatric cancer cell lines to identify multiple opportunities for drug repurposing: Primary screen for Rh18 cells (AID 1347102); also: nearly all actives have a fitted effect of over 65% in size; also: potency is read from the fitted curve at half-maximal effect
How it was run: as §2

[5] = qHTS of pediatric cancer cell lines to identify multiple opportunities for drug repurposing: Primary screen for RD cells (AID 1347104); also: nearly all actives have a fitted effect of over 55% in size; also: potency is read from the fitted curve at half-maximal effect
How it was run: as §1

[6] = qHTS of pediatric cancer cell lines to identify multiple opportunities for drug repurposing: Primary screen for NB1643 cells (AID 1347099); also: nearly all actives have a fitted effect of over 50% in size; also: potency is read from the fitted curve at half-maximal effect
How it was run: as §1

[7] = qHTS of pediatric cancer cell lines to identify multiple opportunities for drug repurposing: Primary screen for Saos-2 cells (AID 1347097); also: nearly all actives have a fitted effect of over 40% in size; also: potency is read from the fitted curve at half-maximal effect
How it was run: as §1

[8] = qHTS of pediatric cancer cell lines to identify multiple opportunities for drug repurposing: Primary screen for SK-N-SH cells (AID 1347098); also: nearly all actives have a fitted effect of over 65% in size; also: potency is read from the fitted curve at half-maximal effect
How it was run: as §2

[9] = qHTS of pediatric cancer cell lines to identify multiple opportunities for drug repurposing: Primary screen for LAN-5 cells (AID 1347100); also: potency is read from the fitted curve at half-maximal effect
How it was run: as §2

[10] = qHTS of pediatric cancer cell lines to identify multiple opportunities for drug repurposing: Primary screen for OHS-50 cells (AID 1347103); also: nearly all actives have a fitted effect of over 40% in size; also: potency is read from the fitted curve at half-maximal effect
How it was run: as §2

Measured: Potency

O=C1c2c(O)cc(O)cc2OC(c2ccc(O)c(O)c2)C1O (configuration not stated)
inactive: [1] | [2] | [3] | [4] | [5]

Oc1ccc2ccccc2c1SSc1c(O)ccc2ccccc12
active: [6] 26.4 µM
inactive: [2]

O=c1ccc2ccc(O)c(O)c2o1
inactive: [2] | [7] | [4]

Cc1ccc(C(=O)c2cc(O)c(O)c([N+](=O)[O-])c2)cc1
inactive: [2] | [8] | [6] | [3] | [4] | [5]

CCCOc1ccc2nc(NC(=O)OC)[nH]c2c1
active: [1] 0.001 µM | [7] 0.0299 µM | [3] 123 nM and 30.6 nM
inactive: [8] | [4]

C=C(c1ccc(C(=O)O)cc1)c1cc2c(cc1C)C(C)(C)CCC2(C)C
active: [10] 3.89 µM
not listed: [1] | [8]
inactive: all other assays above

O=c1cc(N2CCOCC2)oc2c(-c3ccccc3)cccc12
inactive: [2] | [9]
active: [6] 20.9 µM | [10] 2.73 µM

C[C@H](Cc1ccc(O)c(O)c1)[C@@H](C)Cc1ccc(O)c(O)c1
active: [1] 2.35 µM | [7] 29.6 µM | [6] 14.8 µM | [9] 10.5 µM | [3] 15.3 µM | [4] 18.7 µM | [10] 24.3 µM
inactive: [8]

Nc1nc(N)c(N=O)c(OCC2CCCCC2)n1
active: [7] 18.7 µM | [8] 24.1 µM | [6] 18.7 µM | [4] 18.7 µM | [10] 15.3 µM

CCc1nc(N)nc(N)c1-c1ccc(Cl)cc1
inactive: [7] | [8] | [6] | [4]
active: [1] 2.66 µM and 5.26 µM | [3] 8.71 µM and 10.9 µM | [5] 10.6 µM and 18.7 µM

COC(=O)C1=C(C)NC(C)=C(C(=O)OCCCN2CCC(c3ccccc3)(c3ccccc3)CC2)C1c1cccc([N+](=O)[O-])c1 (configuration not stated)
active: [8] 15.4 µM
not listed: [2] | [7] | [10]
inactive: all other assays above

OC(CN1CCN(c2cccc(Cl)c2)CC1)C(c1ccccc1)c1ccccc1 (configuration not stated)
active: [7] 18.7 µM | [10] 24.3 µM
inactive: [2] | [4]

CC(C)CC(=O)N[C@H](C(=O)N[C@H](C(=O)N[C@@H](CC(C)C)[C@@H](O)CC(=O)N[C@@H](C)C(=O)N[C@@H](CC(C)C)[C@@H](O)CC(=O)O)C(C)C)C(C)C (Isovaleryl-VV[Sta]A[Sta]-OH)
not listed: [1]
inactive: all other assays above

S=c1nc[nH]c2nc[nH]c12
active: [1] 531 nM and 1.66 µM | [9] 1.5 µM and 2.96 µM | [3] 15.5 µM and 24.3 µM | [10] 2.19 µM and 3.06 µM
inactive: [7] | [8] | [4] | [5]

CS(=O)(=O)OCCCCOS(C)(=O)=O
not listed: [1] | [7] | [8]
inactive: all other assays above

Clc1ccc(C(Cn2ccnc2)OCc2c(Cl)cccc2Cl)c(Cl)c1 (configuration not stated)
inactive: [2] | [8] | [4]

CN(C)C(=O)COC(=O)Cc1ccc(OC(=O)c2ccc(N=C(N)N)cc2)cc1
not listed: [1] | [10]
inactive: all other assays above

CCCCc1ccc2nc(NC(=O)OC)[nH]c2c1
active: [1] 1 nM and 106 nM | [7] 9.3 nM and 29.9 nM | [9] 0.0118 µM | [3] 27.3 nM and 61.7 nM | [10] 15.3 nM and 61.7 nM
inactive: [6] | [4]

Cc1ccc(Nc2nccc(N(C)c3ccc4c(C)n(C)nc4c3)n2)cc1S(N)(=O)=O
inactive: [6]
active: [9] 18.7 µM | [3] 12.3 µM and 15.3 µM | [4] 16.6 µM

O=C(CCc1ccc(O)cc1)c1c(O)cc(O)cc1O
active: [9] 6.62 µM | [3] 1.22 µM
inactive: [2] | [7] | [8] | [4] | [5]

Cc1cc(=O)c2c(O)c3c(O)cc(=O)c4c3c3c(cc(O)c1c23)C(C)(C)C=4O
inactive: [4]
active: [1] 5.8 µM and 418 nM | [7] 1.46 µM and 2.09 µM | [6] 1.16 µM and 2.35 µM | [9] 2.59 µM and 5.26 µM | [5] 2.06 µM and 3.72 µM

CC(C)c1ccc2c(c1)c(SC(C)(C)C)c(CC(C)(C)C(=O)O)n2Cc1ccc(Cl)cc1
active: [7] 29.6 µM | [6] 16.6 µM
inactive: [2]

Nc1nc(Cl)nc2c1ncn2[C@H]1C[C@H](O)[C@@H](CO)O1
inactive: [2] | [7] | [4]
active: [6] 1.05 µM | [9] 0.418 µM | [10] 15.3 µM

CC1(C)CCC(C)(C)c2cc(NC(=O)c3ccc(C(=O)O)cc3)ccc21
inactive: [2] | [9] | [3] | [4] | [5]

Cc1cc(O)c2c(c1)C(=O)c1cc(O)cc(O)c1C2=O
not listed: [1] | [6]
inactive: all other assays above

CCCc1cc(=O)[nH]c(=S)[nH]1
not listed: [1] | [8] | [9]
inactive: all other assays above

Nc1nc(OCc2ccccc2)c2[nH]cnc2n1
active: [1] 18.7 µM
inactive: [2] | [9] | [3] | [4] | [5]

CCCCCCCCOc1ccccc1C(=O)Nc1ccc(C(=O)OCC[N+](C)(CC)CC)cc1
active: [7] 29.6 µM | [3] 17.4 µM
inactive: [1] | [9] | [10]

COC1=C(OC)C(=O)C(CCCCCCCCCCO)=C(C)C1=O
inactive: [2] | [7] | [6]

Clc1ccc(C(Cn2ccnc2)OCc2ccsc2Cl)c(Cl)c1 (configuration not stated)
inactive: [2] | [8]
active: [6] 11.9 µM | [4] 37.6 µM | [10] 24.3 µM

O=C(NCC1CCCCN1)c1cc(OCC(F)(F)F)ccc1OCC(F)(F)F (configuration not stated)
inactive: [2] | [4] | [5]

CC(=O)O[C@H]1C(=O)[C@@]2(C)C([C@H](OC(=O)c3ccccc3)[C@]3(O)C[C@H](OC(=O)[C@H](O)[C@@H](NC(=O)c4ccccc4)c4ccccc4)C(C)=C1C3(C)C)[C@]1(OC(C)=O)CO[C@@H]1C[C@@H]2O (some centres not stated)
active: [9] 0.001 µM
inactive: [2] | [8]

Cc1c(C(=O)NN2CCCCC2)nn(-c2ccc(Cl)cc2Cl)c1-c1ccc(Cl)cc1
active: [9] 3.72 µM | [3] 4.85 µM | [10] 4.85 µM | [5] 18.7 µM
inactive: [2]

CC(=O)N1CCN(c2ccc(OC[C@H]3CO[C@](Cn4ccnc4)(c4ccc(Cl)cc4Cl)O3)cc2)CC1
active: [7] 33.2 µM | [9] 18.7 µM | [3] 24.3 µM
inactive: [2] | [8] | [6]

CC[C@]1(O)C[C@H]2CN(CCc3c([nH]c4ccccc34)[C@@](C(=O)OC)(c3cc4c(cc3OC)N(C=O)[C@H]3[C@@](O)(C(=O)OC)[C@H](OC(C)=O)[C@]5(CC)C=CCN6CC[C@]43[C@@H]65)C2)C1
inactive: [4]
active: [1] 9.3 nM and 237 nM | [7] 0.0235 µM | [9] 8.3 nM and 59.6 nM | [3] 15.3 nM and 19.5 nM | [10] 12.2 nM and 12.3 nM

O=Nc1c(-c2c(O)[nH]c3cc(Br)ccc23)[nH]c2ccccc12
active: [1] 8.33 µM | [7] 14.8 µM | [6] 9.35 µM | [9] 18.7 µM | [3] 24.3 µM | [4] 18.7 µM | [10] 19.3 µM | [5] 16.6 µM
